Publication PMC5540273 (PLoS ONE, 2017)

Legend:
Conditions in all cases: concentration: 1 μM, replicates: in singlicate; n = 1
PRKX = test system: PRKX
PRP4 = test system: PRP4
PYK2 = test system: T1, PYK2
T1 construct: gene PTK2B

QSK = test system: QSK
RAF1 = test system: RAF1
RET = test system: RET
RIOK1 = test system: RIOK1
RIOK2 = test system: RIOK2
RIOK3 = test system: RIOK3
RIPK1 = test system: RIPK1
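Further: KINOMEscan kinase panel screen.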

Row | Compound | %Inh (PRKX) [%] | %Inh (PRP4) [%] | %Inh (PYK2) [%] | %Inh (QSK) [%] | %Inh (RAF1) [%] | %Inh (RET) [%] | %Inh (RIOK1) [%] | %Inh (RIOK2) [%] | %Inh (RIOK3) [%] | %Inh (RIPK1) [%]
1 | COc1ccc(-c2cc3c(C)nc(N)nc3n([C@H]3CC[C@H](OCCO)CC3)c2=O)cn1 | 12 | 0 | 0 | 0 | 0 | 0 | 0 | 0 | 0 | 0
2 | COc1cc2ncn(-c3cc(OCc4ccc(S(C)(=O)=O)cc4)c(C(N)=O)s3)c2cc1OC [GW869979] | 0 | 0 | 0 | 27 | 0 | 26 | 0 | 8 | 0 | 18
3 | COc1cc(Nc2ccnc3ccc(C(F)(F)F)cc23)cc(OC)c1OC [GW577382] | 15 | 27 | 0 | 22 | 20 | 9 | 11 | 15 | 0 | 15
4 | COc1cccc(C2=C(Nc3cccc(C(=O)O)c3)C(=O)NC2=O)c1 [SB-390770] | 7 | 49 | 0 | 0 | 11 | 17 | 14 | 6 | 0 | 0
5 | Nc1n[nH]c2nnc(-c3ccccc3)c(-c3ccccc3)c12 [GW554060] | 18 | 8 | 0 | 0 | 18 | 0 | 32 | 13 | 0 | 0
6 | CN1C(=O)C(Nc2ccccc2)=C(c2ccccc2)C1=O [SB-300079] | 0 | 2 | 6 | 0 | 44 | 0 | 13 | 0 | 0 | 0
7 | CCc1nc(-c2cccc(C)c2)c(-c2ccncc2)s1 | 0 | 26 | 0 | 0 | 22 | 0 | 12 | 8 | 12 | 0
8 | CN(C)c1cc(-c2ccc3c(N)n[nH]c3c2)nc(N)n1 [GSK2219329] | 18 | 6 | 0 | 5 | 0 | 0 | 48 | 0 | 38 | 0
9 | COc1ccc(Nc2nccc(N3CCC(NS(=O)(=O)c4ccc(NC(C)=O)cc4)C3)n2)cc1 (centres unmarked) [GSK1379729] | 2 | 14 | 0 | 11 | 18 | 28 | 38 | 9 | 29 | 28
10 | COc1ccc(-c2coc3ccc(-c4nnc(SCc5cccc(C#N)c5)o4)cc23)cc1 | 0 | 18 | 0 | 0 | 14 | 16 | 0 | 5 | 11 | 0
11 | Fc1cccc(CSc2nnc(-c3ccc4c(c3)CCO4)o2)c1 | 7 | 0 | 8 | 0 | 2 | 0 | 0 | 5 | 8 | 3
12 | CCS(=O)c1ccc(-c2coc3ccc(-c4nnc(C)o4)cc23)cc1 (centres unmarked) | 0 | 21 | 0 | 0 | 0 | 0 | 0 | 15 | 0 | 1
13 | CCS(=O)(=O)c1ccc(OC)c(Nc2ncc(-c3ccc(F)cc3)o2)c1.Cl [GW591947] | 0 | 16 | 11 | 0 | 9 | 13 | 22 | 0 | 29 | 10
14 | FC(F)(F)c1ccc(-c2ncn(CCCN3CCOCC3)c2-c2ccncc2)cc1 [SB-217780] | 14 | 0 | 34 | 0 | 0 | 20 | 47 | 5 | 50 | 0
15 | Cc1cc(Nc2nc(-c3cccc(C)n3)nc3ccccc23)ccn1 [GW872411] | 0 | 0 | 14 | 0 | 0 | 0 | 0 | 0 | 0 | 0
16 | COC(=O)c1c(-c2ccccc2)c2cc(C)ccc2c(=O)n1Cc1ccccc1 | 0 | 4 | 0 | 0 | 66 | 13 | 3 | 0 | 0 | 0
17 | Nc1nc(N)c2nc(-c3ccccc3)[nH]c2n1 [SKF-12778] | 7 | 0 | 0 | 10 | 11 | 25 | 20 | 37 | 8 | 18
